For orientation: AC50 means the midpoint of the concentration-response curve, whichever way the signal moves.

In PubChem BioAssay (EPA / NIEHS) one finds outcome and AC50 data, which are given here for five compounds.

A short description of assay [1]: BSK_3C_SRB: Viability Assessment in the BioMAP Diversity Plus: 3C Assay (AID 2283023).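 Further: fitted both ways against DMSO so a hit may be signal rise or drop.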 The conditions noted are these: primary human endothelial cells (HUVEC). A digest of the protocol:
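Primary human umbilical vein endothelial cells in the 3C system were read 24 h after compound dosing. Total protein was stained with 0.1% sulforhodamine B after 10% TCA fixation and read at 560 nm, with bidirectional fitting against DMSO as baseline.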

Read-out in assay [2]: Matrix Metallopeptidase 1 (MMP1), MMP1 (gene 4312)
In words: BSK_BE3C_MMP1: BioMAP Diversity Plus: BE3C Assay for Matrix Metallopeptidase 1 (MMP1) Biomarker Activity (AID 2283024). As to conditions: primary human bronchial epithelial cells; actives raise or lower the signal. A digest of the protocol: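 MMP1 signal, measured by ELISA after a 24 h chemical exposure of human primary bronchial epithelial cells, is analysed with bidirectional fitting using DMSO as negative control.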

A short description of assay [3]: BSK_3C_Vis: BioMAP Diversity Plus: 3C Assay for Morphology Visualization (AID 2283025).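 Further: fitted both ways so gain or loss versus DMSO counts.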 The conditions noted are these: primary human endothelial cells (HUVEC). A digest of the protocol: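 Morphology read by light microscopy serves as a background control for the multiplexed 3C assay in human umbilical vein endothelial cells, taken 24 h after dosing, with DMSO as the negative control and bidirectional curve fitting.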

Read-out in assay [4]: Pselectin, SELP (gene 6403)
In words: BSK_4H_Pselectin: BioMAP Diversity Plus: 4H Assay for Pselectin Biomarker Activity (AID 2283026). The conditions noted are these: primary human endothelial cells (HUVEC); actives raise or lower the signal. A digest of the protocol: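 Endothelial primary cells (human umbilical vein) are dosed, incubated 24 h, and assayed for surface P-selectin by ELISA; responses in either direction are fitted relative to the DMSO negative control.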

The nature of assay [5]: BSK_4H_SRB: Viability Assessment in the BioMAP Diversity Plus: 4H Assay (AID 2283027).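 Further: cells exposed to compound for 24 h before staining.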 As to conditions: primary human endothelial cells (HUVEC). A digest of the protocol:
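Cytotoxicity read-out in primary human endothelial cells: after 24 h compound exposure, cells were TCA-fixed (10%), stained with 0.1% SRB and absorbance taken at 560 nm. Values fitted in both directions relative to DMSO.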

The nature of assay [6]: BSK_BE3C_SRB: Viability Assessment in the BioMAP Diversity Plus: BE3C Assay (AID 2283028). As to conditions: primary human bronchial epithelial cells. A digest of the protocol:
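Human primary bronchial epithelial cells were exposed to test chemicals for 24 h. Total protein in parallel cultures was then measured by staining with 0.1% sulforhodamine B after 10% TCA fixation, with absorbance read at 560 nm. Activity was fitted bidirectionally against DMSO.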

Read-out in assay [7]: Thrombomodulin, THBD (gene 7056)
In words: BSK_3C_Thrombomodulin: BioMAP Diversity Plus: 3C Assay for Thrombomodulin Biomarker Activity (AID 2283029). The conditions noted are these: primary human endothelial cells (HUVEC); actives raise or lower the signal. A digest of the protocol: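 Endothelial cells from umbilical vein are dosed with test chemical and incubated 24 h. Thrombomodulin is then quantified by ELISA, with DMSO serving as negative control and activity baseline.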

Read-out in assay [8]: Urokinase-type plasminogen activator receptor (uPAR), PLAUR (gene 5329)
The assay is described as follows: BSK_4H_uPAR: BioMAP Diversity Plus: 4H Assay for Urokinase-type plasminogen activator receptor (uPAR) Biomarker Activity (AID 2283030). The conditions noted are these: primary human endothelial cells (HUVEC); actives raise or lower the signal. A digest of the protocol:
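Primary human umbilical vein endothelial cells were exposed to chemical for 24 h before cell-surface uPAR was quantified by ELISA. Activity was fitted bidirectionally against the DMSO negative control baseline.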

Read-out in assay [9]: Vascular endothelial growth factor receptor 2 (Homo sapiens) (UniProt P35968)
In words: BSK_4H_VEGFRII: BioMAP Diversity Plus: 4H Assay for Vascular endothelial growth factor receptor 2 (VEGFR2) Biomarker Activity (AID 2283031). As to conditions: primary human endothelial cells (HUVEC); actives raise or lower the signal. A digest of the protocol: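 Primary human umbilical vein endothelial cells in the BioMAP 4H system were dosed with test chemical, and 24 h later VEGFRII was measured by ELISA. Activity was fitted bidirectionally against DMSO as negative control and baseline.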

Read-out in assay [10]: Human Leukocyte Antigen - DR isotype (HLADR), HLA-DRA (gene 3122)
The assay is described as follows: BSK_BE3C_HLADR: BioMAP Diversity Plus: BE3C Assay for Human Leukocyte Antigen - DR isotype (HLADR) Biomarker Activity (AID 2283032). The conditions noted are these: primary human bronchial epithelial cells; actives raise or lower the signal. A digest of the protocol:
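Chemicals are dosed onto BE3C bronchial epithelial cultures of human origin and left 24 h. HLA-DR is then measured by ELISA, and the endpoint is fitted in both directions using DMSO as the activity baseline.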

Read-out in assay [11]: Vascular cell adhesion molecule 1 (VCAM1), VCAM1 (gene 7412)
In words: BSK_4H_VCAM1: BioMAP Diversity Plus: 4H Assay for Vascular cell adhesion molecule 1 (VCAM1) Biomarker Activity (AID 2283033).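 Further: cell-surface VCAM-1 protein measured by ELISA.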 As to conditions: primary human endothelial cells (HUVEC); actives raise or lower the signal. A digest of the protocol: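 Chemicals are added to primary human umbilical vein endothelial cells. After 24 h, VCAM-1 levels are measured by ELISA. Values come from bidirectional fitting referenced to DMSO.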

Read-out in assay [12]: Interferon-gamma inducible Protein 10 (IP10), CXCL10 (gene 3627)
The assay is described as follows: BSK_BE3C_IP10: BioMAP Diversity Plus: BE3C Assay for Interferon-gamma inducible Protein 10 (IP10) Biomarker Activity (AID 2283034). As to conditions: primary human bronchial epithelial cells; actives raise or lower the signal. A digest of the protocol: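 IP-10 quantified by ELISA serves as the endpoint. Cells: primary human bronchial epithelium, read 24 h after compound addition. Activity is derived by bidirectional fitting with DMSO as negative control.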

Read-out in assay [13]: Monokine induced gamma interferon (MIG), CXCL9 (gene 4283)
The assay is described as follows: BSK_BE3C_MIG: BioMAP Diversity Plus: BE3C Assay for Monokine induced gamma interferon (MIG) Biomarker Activity (AID 2283035).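 Further: MIG protein measured by ELISA in BE3C cultures after 24 h of dosing.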 As to conditions: primary human bronchial epithelial cells; actives raise or lower the signal. A digest of the protocol: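 ELISA quantified MIG after 24 h exposure of primary bronchial epithelial cultures, analysed in both directions relative to DMSO. Cytotoxicity tracked in parallel cultures by sulforhodamine B staining.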

Read-out in assay [14]: Transforming growth factor beta 1 (TGFb1), TGFB1 (gene 7040)
In words: BSK_BE3C_TGFb1: BioMAP Diversity Plus: BE3C Assay for Transforming growth factor beta 1 (TGFb1) Biomarker Activity (AID 2283036;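 further: TGF-b1 protein level measured by ELISA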). As to conditions: primary human bronchial epithelial cells; actives raise or lower the signal. A digest of the protocol:
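Bronchial epithelial primary cells are treated with test chemical, then TGF-b1 is quantified by ELISA after 24 hours. Values derive from bidirectional fitting against DMSO, with cytotoxicity checked by SRB staining in parallel cultures.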

Read-out in assay [15]: Plasminogen activator inhibitor-1 (PAI1), SERPINE1 (gene 5054)
The assay is described as follows: BSK_BE3C_PAI1: BioMAP Diversity Plus: BE3C Assay for Plasminogen activator inhibitor-1 (PAI1) Biomarker Activity (AID 2283037). As to conditions: primary human bronchial epithelial cells; actives raise or lower the signal. A digest of the protocol:
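Values derive from bidirectional fitting against DMSO baseline of PAI-1 levels, measured by ELISA in human bronchial epithelial cells 24 h after compound addition.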

Read-out in assay [16]: urokinase plasminogen activator (uPA), PLAU (gene 5328)
The assay is described as follows: BSK_BE3C_uPA: BioMAP Diversity Plus: BE3C Assay for urokinase plasminogen activator (uPA) Biomarker Activity (AID 2283038).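 Further: uPA protein level quantified by ELISA in cell cultures; uPA read one day after compound addition.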 As to conditions: primary human bronchial epithelial cells; actives raise or lower the signal. A digest of the protocol:
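Human primary bronchial epithelial cells were exposed to chemical for 24 h, then uPA levels were measured by ELISA. Responses were fitted bidirectionally against DMSO as negative control and baseline. Parallel SRB staining of total protein gauged overt cytotoxicity.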

Read-out in assay [17]: Urokinase-type plasminogen activator receptor (uPAR), PLAUR (gene 5329)
In words: BSK_BE3C_uPAR: BioMAP Diversity Plus: BE3C Assay for Urokinase-type plasminogen activator receptor (uPAR) Biomarker Activity (AID 2283039).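 Further: cells exposed to compound for one day before measurement.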 As to conditions: primary human bronchial epithelial cells; actives raise or lower the signal. A digest of the protocol:
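Steps: dose human primary bronchial epithelial cells, incubate 24 h, measure uPAR by ELISA, then fit gain- or loss-of-signal response bidirectionally relative to DMSO.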

Read-out in assay [18]: Interleukin-6 (IL6), IL6 (gene 3569)
The assay is described as follows: BSK_CASM3C_IL6: BioMAP Diversity Plus: CASM3C Assay for Interleukin-6 (IL6) Biomarker Activity for (AID 2283040). As to conditions: primary human coronary artery smooth muscle cells; actives raise or lower the signal.

Read-out in assay [19]: Tissue plasminogen activator (tPA), PLAT (gene 5327)
The assay is described as follows: BSK_BE3C_tPA: BioMAP Diversity Plus: BE3C Assay for Tissue plasminogen activator (tPA) Biomarker Activity (AID 2283041).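 Further: tPA level quantified by ELISA one day after compound addition.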 As to conditions: primary human bronchial epithelial cells; actives raise or lower the signal. A digest of the protocol: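 Gain- or loss-of-signal in tPA, measured by ELISA, derived by bidirectional fitting against DMSO. Cells: human primary bronchial epithelial; read at 24 h after chemical dosing.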

The structures appear in SMILES notation. Calls of active or inactive are those of the source. How the source made its calls: active means hit-call score of the fitted dose curve at least 0.9, where 1 is the maximum; inactive means score below 0.9.

As to `COC(=O)c1ccccc1O`, the result in assay [1], in assay [2], in assay [3], in assay [4], in [5] and in [6] was inactive. The result in assay [7], in assay [8], in assay [9], in assay [10], in assay [11] and in assay [12] was inactive. Moreover, the result in assay [13], in [14], in assay [15], in assay [16], in assay [17] and in assay [18] was inactive.
On to `CC(C)CC(C)(O)C#CC(C)(O)CC(C)C` (configuration not stated), for which the outcome in [1], in assay [2], in assay [3], in assay [5], in assay [6] and in [7] was inactive. The result in assay [8], in [10], in [11], in assay [12], in assay [13] and in assay [14] was inactive. The result in assay [15], in assay [16], in assay [17] and in assay [18] was inactive.
As for `CC(=O)OCCC(C)C`, the outcome in assay [1], in assay [2], in assay [3], in assay [4], in [5] and in [6] was inactive. Moreover, the result in assay [7], in assay [8], in [9], in assay [10], in [11] and in [12] was inactive. Besides, the outcome in assay [13], in assay [14], in assay [15], in [16], in assay [17] and in assay [18] was inactive. For the same compound, in assay [19], the result was inactive.
Consider `O=P(OC(CCl)CCl)(OC(CCl)CCl)OC(CCl)CCl`, for which the result in [1], in assay [6], in [7], in [8], in [9] and in assay [10] was inactive. In addition, the outcome in [11], in [12], in assay [13], in [14], in assay [15] and in assay [16] was inactive. Also, the outcome in assay [17] and in assay [18] was inactive. Besides, the values for the AC50 in assay [2] and in assay [3] were 7.97 µM (active) and 39 µM (active), respectively.
As to `COCCOc1cc2cc(C(=O)NC3CCN(C(C)C)CC3)n(CC(=O)Nc3ccc(Cl)cn3)c2cn1`, the result in assay [1], in assay [2], in assay [3], in assay [4], in assay [6] and in [7] was inactive. Moreover, the outcome in assay [8], in [9], in [10], in [11], in [12] and in assay [13] was inactive. Besides, the result in [14], in assay [15], in assay [16], in assay [17], in assay [18] and in assay [19] was inactive.
